Results filed as inconclusive are left out. Calls of active or inactive are those of the source. Calls come from the whole dose curve; as a rule, active = well fitted inhibition curve with a large enough effect; inconclusive = small, poorly fitted or top-dose-only effect; inactive = flat fitted curve, though single readings scatter.
Key:
Test in all cases: qHTS profiling for inhibitors of Plasmodium falciparum proliferation (AID 504749); note: nearly all actives have a fitted effect of over 60% in size
7G8 = settings: P. falciparum in erythrocytes, SYBR Green DNA, 72 h; series mostly up to 12.8 µM
In short: (§1)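 Infected RBCs, 0.3% parasitemia/2.5% Hct final; cpd 72 h, 37 C, 5% CO2; lysis buffer with saponin/triton/SYBR Green I, o/n RT dark; FI 485/535; norm. to artemisinin (0.29 uM) and DMSO.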

AA1029 = settings: P. falciparum in erythrocytes, SYBR Green DNA, 72 h; series mostly up to 12.8 µM
In short: as §1

CP211 = settings: P. falciparum in erythrocytes, SYBR Green DNA, 72 h; series mostly up to 12.8 µM
In short: as §1

CP215 = settings: P. falciparum in erythrocytes, SYBR Green DNA, 72 h; series mostly up to 28.7 µM
In short: as §1

CP217 = settings: P. falciparum in erythrocytes, SYBR Green DNA, 72 h; series mostly up to 12.8 µM
In short: as §1

CP250 = settings: P. falciparum in erythrocytes, SYBR Green DNA, 72 h; series mostly up to 12.8 µM
In short: as §1

CP252 = settings: P. falciparum in erythrocytes, SYBR Green DNA, 72 h; series mostly up to 12.8 µM
In short: as §1

CP260 = settings: P. falciparum in erythrocytes, SYBR Green DNA, 72 h; series mostly up to 12.8 µM
In short: as §1

CP268 = settings: P. falciparum in erythrocytes, SYBR Green DNA, 72 h; series mostly up to 12.8 µM
In short: as §1

CP297 = settings: P. falciparum in erythrocytes, SYBR Green DNA, 72 h; series mostly up to 12.8 µM
In short: as §1

CP315 = settings: P. falciparum in erythrocytes, SYBR Green DNA, 72 h; series mostly up to 12.8 µM
In short: as §1

DIV14 = settings: P. falciparum in erythrocytes, SYBR Green DNA, 72 h; series mostly up to 12.8 µM
In short: as §1

DIV17 = settings: P. falciparum in erythrocytes, SYBR Green DNA, 72 h; series mostly up to 12.8 µM
In short: as §1

FAB9 = settings: P. falciparum in erythrocytes, SYBR Green DNA, 72 h; series mostly up to 12.8 µM
In short: as §1

ICS = settings: P. falciparum in erythrocytes, SYBR Green DNA, 72 h; series mostly up to 12.8 µM
In short: as §1

JCK = settings: P. falciparum in erythrocytes, SYBR Green DNA, 72 h; series mostly up to 12.8 µM
In short: as §1

N140 = settings: P. falciparum in erythrocytes, SYBR Green DNA, 72 h; series mostly up to 12.8 µM
In short: as §1

PC15 = settings: P. falciparum in erythrocytes, SYBR Green DNA, 72 h; series mostly up to 12.8 µM
In short: as §1

TAB165 = settings: P. falciparum in erythrocytes, SYBR Green DNA, 72 h; series mostly up to 12.8 µM
In short: as §1

W2 = settings: P. falciparum in erythrocytes, SYBR Green DNA, 72 h; series mostly up to 12.8 µM
In short: as §1

Measured: Potency
Potency is the fitted concentration of half-maximal effect.

Cc1cc(/C=C\c2ccc3cc(N(C)C)ccc3[n+]2C)c(C)n1-c1ccccc1
active: 7G8 398 nM | AA1029 1580 nM | CP211 1810 nM | CP215 3220 nM | CP217 3160 nM | CP250 2820 nM | CP252 3550 nM | CP260 355 nM | CP268 4050 nM | CP297 2280 nM | CP315 2030 nM | DIV14 2870 nM | DIV17 3610 nM | FAB9 2000 nM | ICS 562 nM | JCK 3160 nM | N140 3980 nM | PC15 3550 nM | TAB165 794 nM | W2 128 nM
